Common to all, as to set-up: scale not given: direction of the effect not stated beside the values
Experiment [1] has as its target Protein translocase subunit SecA (Escherichia coli (strain K12)) (UniProt P10408). Put plainly: Assay to Identify E. coli SecA ATPase Inhibitors. Conditions: 30 µM. In kind it is functional.
In experiment [2] the target is T1, Ubiquitin-activating enzyme e1, putative (Leishmania donovani (strain BPK282A1)) (UniProt E9BSI1).
T1 sequence (whole entry): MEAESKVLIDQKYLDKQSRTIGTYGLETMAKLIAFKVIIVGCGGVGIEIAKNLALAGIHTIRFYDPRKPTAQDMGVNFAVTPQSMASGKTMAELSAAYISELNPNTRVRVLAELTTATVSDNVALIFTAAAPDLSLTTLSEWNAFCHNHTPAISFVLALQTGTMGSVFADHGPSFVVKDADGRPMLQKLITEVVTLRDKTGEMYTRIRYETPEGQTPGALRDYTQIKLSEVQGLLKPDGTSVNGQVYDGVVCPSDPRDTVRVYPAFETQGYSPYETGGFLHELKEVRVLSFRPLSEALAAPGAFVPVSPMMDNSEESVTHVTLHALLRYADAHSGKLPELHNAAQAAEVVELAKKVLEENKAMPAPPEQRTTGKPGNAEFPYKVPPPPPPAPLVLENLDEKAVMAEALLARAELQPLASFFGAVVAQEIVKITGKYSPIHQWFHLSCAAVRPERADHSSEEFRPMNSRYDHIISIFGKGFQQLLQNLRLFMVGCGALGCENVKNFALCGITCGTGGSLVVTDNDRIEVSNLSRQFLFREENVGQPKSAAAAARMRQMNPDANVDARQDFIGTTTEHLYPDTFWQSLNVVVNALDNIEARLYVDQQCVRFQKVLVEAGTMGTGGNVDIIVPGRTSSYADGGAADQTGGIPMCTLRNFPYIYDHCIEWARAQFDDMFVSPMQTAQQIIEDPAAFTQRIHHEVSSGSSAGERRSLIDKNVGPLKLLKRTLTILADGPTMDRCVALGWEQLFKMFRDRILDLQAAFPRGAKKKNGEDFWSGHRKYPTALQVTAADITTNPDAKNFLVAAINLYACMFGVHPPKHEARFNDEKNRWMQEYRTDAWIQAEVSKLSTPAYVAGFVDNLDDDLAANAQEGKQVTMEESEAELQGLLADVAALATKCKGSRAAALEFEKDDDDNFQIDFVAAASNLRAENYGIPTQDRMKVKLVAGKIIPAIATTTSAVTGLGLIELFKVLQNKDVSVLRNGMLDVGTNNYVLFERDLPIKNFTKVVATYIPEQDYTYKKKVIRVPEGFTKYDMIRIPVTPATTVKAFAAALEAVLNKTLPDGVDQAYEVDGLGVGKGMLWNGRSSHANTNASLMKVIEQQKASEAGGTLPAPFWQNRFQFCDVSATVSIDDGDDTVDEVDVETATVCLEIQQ
The experiment in a line: Leishmania donovani Ubiquitin Activating Enzyme (LdE1). In kind it is functional. The note with it: 30 µM.

Experiment [3] concerns the target Sialic acid-binding Ig-like lectin 9 (Homo sapiens) (UniProt Q9Y336). The experiment in a line: Hs-Siglec9 ALPHAscreen SOP 20170721. The note with it: 10 µM. In general terms: In Alpha technology, singlet oxygen from a donor bead excites a nearby acceptor bead.
Another experiment relates to Trypanosoma cruzi. Put plainly: Trypanosoma cruzi phosphomannomutase and mannose-1-phosphate guanylyltransferase assay. In kind it is functional. The note with it: 10 µM.
The target of experiment [4] is T2, Arginase-2, mitochondrial (Homo sapiens) (UniProt P78540).
T2 sequence (whole entry): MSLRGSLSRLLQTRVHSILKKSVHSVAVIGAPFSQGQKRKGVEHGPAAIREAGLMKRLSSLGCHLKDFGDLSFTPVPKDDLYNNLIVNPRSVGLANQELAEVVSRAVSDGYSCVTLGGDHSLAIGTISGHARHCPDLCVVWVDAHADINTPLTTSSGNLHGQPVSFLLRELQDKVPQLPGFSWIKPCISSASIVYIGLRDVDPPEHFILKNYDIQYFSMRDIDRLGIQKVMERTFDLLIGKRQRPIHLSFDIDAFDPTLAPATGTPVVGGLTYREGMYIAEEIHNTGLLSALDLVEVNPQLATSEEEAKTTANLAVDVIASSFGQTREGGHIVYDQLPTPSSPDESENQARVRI
Put plainly: in vitro enzyme assay to detect the production of urea directly proportional to the activity of Arginase II. Further: in the data most compounds retested in dose-response had high values. In kind it is functional. The note with it: 33.3 µM.

Experiment [5] has as its target T3, Proteasome subunit beta (Trypanosoma cruzi) (UniProt O96673).
T3 sequence (whole entry): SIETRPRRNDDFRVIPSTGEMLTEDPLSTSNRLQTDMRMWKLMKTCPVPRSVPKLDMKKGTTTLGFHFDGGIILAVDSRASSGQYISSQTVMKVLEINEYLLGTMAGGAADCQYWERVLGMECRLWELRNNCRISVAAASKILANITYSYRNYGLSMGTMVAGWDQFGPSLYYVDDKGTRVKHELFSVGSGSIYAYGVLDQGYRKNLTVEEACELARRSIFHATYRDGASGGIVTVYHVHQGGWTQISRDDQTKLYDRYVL
The experiment in a line: Trypanosoma cruzi proteasome chymotrypsin-like activity (TcProtChymo) assay. Further: in the data most compounds retested in dose-response had high values. The class given is functional. The note with it: 9.37 µM.

Another experiment is filed under the species Homo sapiens. Put plainly: To identify inhibition of the IFN signalling (Jak-Stat) pathway via expression of an eGFP reporter gene under the control of an IFN-stimulated response element (ISRE) containing MxA promoter. In kind it is functional. The note with it: 30 µM.
In experiment [6] the target is T4, Tyrosyl-tRNA synthetase, putative (Trypanosoma cruzi (strain CL Brener)) (UniProt Q4DSP6).
T4 sequence (whole entry): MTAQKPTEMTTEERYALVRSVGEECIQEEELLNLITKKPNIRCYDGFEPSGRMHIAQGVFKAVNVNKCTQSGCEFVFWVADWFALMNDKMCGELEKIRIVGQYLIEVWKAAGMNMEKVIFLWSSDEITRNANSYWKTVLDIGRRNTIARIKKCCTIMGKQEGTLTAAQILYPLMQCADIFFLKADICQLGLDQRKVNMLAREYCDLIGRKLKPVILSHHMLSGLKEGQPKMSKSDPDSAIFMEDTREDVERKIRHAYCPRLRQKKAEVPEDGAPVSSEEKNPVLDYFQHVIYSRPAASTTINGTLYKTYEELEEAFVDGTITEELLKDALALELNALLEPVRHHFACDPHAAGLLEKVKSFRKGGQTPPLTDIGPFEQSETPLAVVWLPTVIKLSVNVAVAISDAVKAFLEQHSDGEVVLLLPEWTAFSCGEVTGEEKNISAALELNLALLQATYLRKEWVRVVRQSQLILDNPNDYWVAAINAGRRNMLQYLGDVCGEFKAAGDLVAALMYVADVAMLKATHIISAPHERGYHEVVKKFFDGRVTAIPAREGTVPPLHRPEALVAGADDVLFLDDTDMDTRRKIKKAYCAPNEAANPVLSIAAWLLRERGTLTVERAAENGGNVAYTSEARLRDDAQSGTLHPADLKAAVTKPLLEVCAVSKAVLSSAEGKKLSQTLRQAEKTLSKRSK
Put plainly: Trypanosoma cruzi tyrosyl tRNA synthetase (TcYRS) _High Tyrosine SOP. Further: in the data most compounds retested in dose-response had high values. The class given is functional. The note with it: 30 µM.

Experiment [7] has as its target T4, Tyrosyl-tRNA synthetase, putative (Trypanosoma cruzi (strain CL Brener)). Put plainly: Trypanosoma cruzi tyrosyl tRNA synthetase (TcYRS) SOP. In kind it is functional. The note with it: 30 µM.
The target in experiment [8] is Chromo domain-containing protein 1 (Saccharomyces cerevisiae (strain ATCC 204508 / S288c) (Baker's yeast)) (UniProt P32657). The experiment in a line: ScCHD-1 Enzyme Inhibition Assay. Further: in the data most compounds retested in dose-response had high values. The class given is functional. Conditions: 30 µM.
Chain of Chromo domain-containing protein 1 (Saccharomyces cerevisiae (strain ATCC 204508 / S288c) (Baker's yeast)) (P32657 whole entry, the tested form may be a part): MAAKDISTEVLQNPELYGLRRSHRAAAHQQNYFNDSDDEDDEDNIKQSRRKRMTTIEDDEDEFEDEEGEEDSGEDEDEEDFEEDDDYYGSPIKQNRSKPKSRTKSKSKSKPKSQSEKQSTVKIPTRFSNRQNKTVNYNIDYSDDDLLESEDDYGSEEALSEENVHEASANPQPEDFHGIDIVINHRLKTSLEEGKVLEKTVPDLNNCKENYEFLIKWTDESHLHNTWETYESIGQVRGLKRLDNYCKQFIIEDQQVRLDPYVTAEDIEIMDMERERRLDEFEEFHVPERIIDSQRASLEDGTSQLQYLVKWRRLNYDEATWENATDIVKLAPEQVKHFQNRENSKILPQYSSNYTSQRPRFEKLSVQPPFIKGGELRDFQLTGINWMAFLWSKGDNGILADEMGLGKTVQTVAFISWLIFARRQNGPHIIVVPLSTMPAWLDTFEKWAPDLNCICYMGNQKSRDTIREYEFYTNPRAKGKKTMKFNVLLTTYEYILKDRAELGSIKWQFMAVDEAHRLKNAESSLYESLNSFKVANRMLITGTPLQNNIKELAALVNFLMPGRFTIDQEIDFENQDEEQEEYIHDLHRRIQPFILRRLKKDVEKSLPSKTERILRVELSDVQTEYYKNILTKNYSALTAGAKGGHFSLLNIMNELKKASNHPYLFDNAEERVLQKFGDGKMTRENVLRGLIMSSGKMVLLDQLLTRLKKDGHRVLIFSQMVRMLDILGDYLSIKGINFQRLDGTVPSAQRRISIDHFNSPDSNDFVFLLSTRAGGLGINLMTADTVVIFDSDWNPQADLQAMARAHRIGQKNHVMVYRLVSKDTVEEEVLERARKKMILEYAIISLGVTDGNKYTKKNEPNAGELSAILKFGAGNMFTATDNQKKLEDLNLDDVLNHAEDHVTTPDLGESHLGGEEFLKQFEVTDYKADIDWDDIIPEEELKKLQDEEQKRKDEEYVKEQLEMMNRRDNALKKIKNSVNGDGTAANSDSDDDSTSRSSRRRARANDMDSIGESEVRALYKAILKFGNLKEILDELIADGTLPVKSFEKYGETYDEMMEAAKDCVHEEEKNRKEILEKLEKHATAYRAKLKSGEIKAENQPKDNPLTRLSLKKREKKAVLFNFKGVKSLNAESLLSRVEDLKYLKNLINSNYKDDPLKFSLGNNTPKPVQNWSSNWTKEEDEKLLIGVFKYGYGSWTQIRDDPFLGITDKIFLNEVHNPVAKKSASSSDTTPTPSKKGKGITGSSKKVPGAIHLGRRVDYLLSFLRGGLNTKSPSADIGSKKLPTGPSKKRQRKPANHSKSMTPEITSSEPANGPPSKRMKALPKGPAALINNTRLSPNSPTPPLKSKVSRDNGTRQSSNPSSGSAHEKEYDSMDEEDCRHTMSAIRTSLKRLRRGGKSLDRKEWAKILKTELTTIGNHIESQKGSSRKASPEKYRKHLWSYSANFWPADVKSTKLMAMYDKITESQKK

For part of these data: Potency and affinity values are given separately.

Chain of Sialic acid-binding Ig-like lectin 9 (Homo sapiens) (Q9Y336 whole entry): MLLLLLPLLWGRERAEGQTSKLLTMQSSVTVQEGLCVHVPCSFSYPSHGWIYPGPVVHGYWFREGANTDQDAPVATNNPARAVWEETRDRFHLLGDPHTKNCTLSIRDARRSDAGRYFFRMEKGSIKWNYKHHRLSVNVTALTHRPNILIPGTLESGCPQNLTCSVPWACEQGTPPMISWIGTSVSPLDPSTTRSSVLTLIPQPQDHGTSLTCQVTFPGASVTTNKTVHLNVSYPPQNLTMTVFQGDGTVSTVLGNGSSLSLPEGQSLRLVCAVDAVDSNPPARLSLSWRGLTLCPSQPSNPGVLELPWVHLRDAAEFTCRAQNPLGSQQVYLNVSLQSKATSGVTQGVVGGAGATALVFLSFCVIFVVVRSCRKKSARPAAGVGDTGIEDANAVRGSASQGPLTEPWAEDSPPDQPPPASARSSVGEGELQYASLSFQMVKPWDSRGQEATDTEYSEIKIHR
Chain of Protein translocase subunit SecA (Escherichia coli (strain K12)) (P10408 whole entry): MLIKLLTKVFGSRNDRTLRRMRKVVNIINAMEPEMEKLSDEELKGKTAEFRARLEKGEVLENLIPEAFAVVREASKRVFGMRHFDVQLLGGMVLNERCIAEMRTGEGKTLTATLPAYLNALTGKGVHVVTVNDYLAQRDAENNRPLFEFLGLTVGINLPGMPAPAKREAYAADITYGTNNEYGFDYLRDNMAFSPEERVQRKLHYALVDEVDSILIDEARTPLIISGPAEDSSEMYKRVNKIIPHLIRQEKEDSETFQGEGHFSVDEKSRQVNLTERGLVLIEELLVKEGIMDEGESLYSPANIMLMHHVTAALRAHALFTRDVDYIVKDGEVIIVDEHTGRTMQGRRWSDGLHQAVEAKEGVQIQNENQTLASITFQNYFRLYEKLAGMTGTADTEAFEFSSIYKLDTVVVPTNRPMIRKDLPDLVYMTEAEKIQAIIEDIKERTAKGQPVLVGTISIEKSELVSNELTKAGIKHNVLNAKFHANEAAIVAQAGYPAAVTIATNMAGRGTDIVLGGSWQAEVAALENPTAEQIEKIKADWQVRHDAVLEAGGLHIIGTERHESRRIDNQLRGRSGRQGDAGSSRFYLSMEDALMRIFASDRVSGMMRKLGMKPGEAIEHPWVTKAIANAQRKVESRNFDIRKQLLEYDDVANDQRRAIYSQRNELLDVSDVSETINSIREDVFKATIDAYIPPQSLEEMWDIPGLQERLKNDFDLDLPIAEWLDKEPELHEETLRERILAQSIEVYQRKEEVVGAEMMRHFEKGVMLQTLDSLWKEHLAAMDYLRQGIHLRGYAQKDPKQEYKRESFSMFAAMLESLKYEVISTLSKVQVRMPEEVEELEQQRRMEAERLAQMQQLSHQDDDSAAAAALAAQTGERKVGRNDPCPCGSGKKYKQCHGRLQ

Regarding `CCc1nc(CN(C)C2CCN(CCS(C)(=O)=O)C2)no1` (stereo not given), the Percent Effect in [1] was -1.27%; in experiment [2] it was 18.7%; in experiment [3], -4.89%; in the experiment with Trypanosoma cruzi, 0%; in experiment [4], -1.77%; in experiment [5] it was 16.9%. In addition, the Percent Effect in the experiment filed under Homo sapiens was 4.92%; in experiment [6], 5.79%; in [7] it was 17.9%; in experiment [8] it was -5.25%.
Turning to `NC(=O)c1cc(NC(=O)NCCc2cc(F)cc(F)c2)ccc1F`, the Percent Effect in experiment [1] is -0.0438%; in experiment [2] it was 10.4%; in experiment [3] it was 8.44%; in the experiment on Trypanosoma cruzi, 0.56%; in experiment [4], -2.66%; in experiment [5], 5.26%. Besides, the Percent Effect is -4.36% in the experiment listed under Homo sapiens, 5.88% in experiment [6], 23.5% in experiment [7] and -11.6% in experiment [8].
Take `O=S(=O)(NCCN1CCCCC1Cn1cncn1)c1ccccc1` (stereo not given): the Percent Effect in experiment [1] is -1.12%; in [2], 0%; in experiment [3], 6.15%; in the experiment with Trypanosoma cruzi, 1.68%; in [4], 7.99%; in [5], -5.61%. Further, the Percent Effect in the experiment listed under Homo sapiens was -18.3%; in experiment [6], 1.96%; in [7] it was 9.41%; in experiment [8] it was -1.75%.
For the compound `Cn1nc2c(cc1=O)CN(Cc1nnc(-c3ccc(F)cc3)o1)CC2`, the Percent Effect in [1] was -0.335%; in [2], 7.69%; in experiment [3] it was -9.64%; with Trypanosoma cruzi, -6.48%; in experiment [4], 7.79%; in experiment [5], 6.23%. Also, the Percent Effect in the experiment listed under Homo sapiens is 30.1%; in experiment [6], 0.478%; in experiment [7], 6.02%; in [8], -4.76%.
As for `CCn1c(CN2CCCC2)nnc1C1CCN(Cc2ccc(C)o2)CC1`, the Percent Effect in [1] was -1.86%; in experiment [2], 0%; in experiment [3], 4.03%; with Trypanosoma cruzi it was 6.89%; in [4], 13.6%; in experiment [5] it was 13.9%. Besides, the Percent Effect is 2.8% in the experiment filed under Homo sapiens, 6.92% in experiment [6], 19.5% in experiment [7] and -6.17% in experiment [8].
In the case of `CCc1nccn1C1CCCN(C(=O)c2csc(COC)n2)C1` (stereo not given), the Percent Effect is -5.68% in experiment [1]; 10.4% in experiment [2]; 12.8% in experiment [3]; -5.78% in the experiment with Trypanosoma cruzi; -1.43% in experiment [4]; 7.89% in experiment [5]. Also, the Percent Effect in the experiment filed under Homo sapiens was 13.9%; in experiment [6], 4.9%; in [7] it was 9.41%; in [8], -5.76%.
Regarding `CC(C)N1CCN(C(=O)Nc2cnn(CC(N)=O)c2)CC1`, the Percent Effect in experiment [1] was -3.33%; in [2] it was 17.9%; in experiment [3], -17.7%; in the experiment with Trypanosoma cruzi, 9.67%; in [4] it was 0%; in experiment [5], 11.7%. In addition, the Percent Effect in the experiment listed under Homo sapiens was 5.26%; in experiment [6], -3.35%; in [7], 22.9%; in experiment [8], -6.52%.
Take `Cc1ccc(CN(C)CC(=O)NC2(C)CCS(=O)(=O)C2)cc1` (stereo not given): the Percent Effect in [1] was -0.346%; in experiment [2], 8%; in experiment [3], -1.85%; in the experiment on Trypanosoma cruzi it was -2.81%; in experiment [4] it was -1.77%; in [5] it was 7.89%. Also, the Percent Effect was 21.9% in the experiment listed under Homo sapiens, 10% in experiment [6], 15.4% in experiment [7] and -11.2% in [8].
`Cc1cccc(C(=O)N2CCC(Cc3cnc4[nH]ccc4c3)CC2)n1`: the Percent Effect in [1] was -4.68%; in experiment [2], 12%; in [3], -0.292%; with Trypanosoma cruzi, -3.35%; in [4] it was 4.42%; in [5], 9.2%. Besides, the Percent Effect in the experiment filed under Homo sapiens is 2.32%; in experiment [6] it was 3.17%; in experiment [7], 7.5%; in experiment [8], -24.1%.
As for `Cc1nc(C)n(CC2CCCN2Cc2cn(-c3ccccc3)nn2)n1` (stereo not given), the Percent Effect in experiment [1] is -2.72%; in [2], -2.67%; in experiment [3], 1.09%; with Trypanosoma cruzi it was -1%; in experiment [4], -1.77%; in experiment [5], 2.97%. The Percent Effect in the experiment filed under Homo sapiens was -1.44%; in experiment [6], 3.68%; in experiment [7], 0%; in [8] it was -6.83%.
Take `Cc1cccnc1CN(C)CC1(O)CCCN(CC2CCCCC2)C1=O` (stereo not given): the Percent Effect was -5.13% in experiment [1]; -2.7% in experiment [2]; 19.5% in experiment [3]; 6.69% in the experiment on Trypanosoma cruzi; 5.94% in experiment [4]; 9.76% in [5]. In addition, the Percent Effect in the experiment filed under Homo sapiens was 23%; in [6], 13.3%; in experiment [7], 17.1%; in [8], -2.65%.
With `CCc1nc(CN2CCCN(C(=O)c3cn[nH]c3CC)CC2)cs1`, the Percent Effect was 0.744% in experiment [1]; 17.9% in [2]; -17.5% in experiment [3]; -0.282% in the experiment with Trypanosoma cruzi; -6.97% in experiment [4]; 10.2% in experiment [5]. Further, the Percent Effect in the experiment filed under Homo sapiens was -6.8%; in [6], 6.22%; in [7] it was 13.2%; in experiment [8], -6.17%.

The values above are taken from ChEMBL document CHEMBL3988442, “University of Dundee, Small-Polar-MMV Screening Library” (2021).
